# Assay outcomes (PubChem)
# Compounds with a hit are over-represented: about 28% of the library has one in this group of screens.
# PTK2B oligo ant: antagonists of human Pyk2 oligomerization | Q14289 | AID 1347419 | hit rate 0.83% among 99,000 | z-score (the deposit names both 25 µM and 10 µM) | Q293 cells, Pyk2 FERM NanoBiT luminescence; stronger effect = lower value;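 active means Z-score of -3 or lower, scaled per plate to the spread of control and sample wells; inactive means z-score above -3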;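 further: negative z-score means lost luminescence so less FERM oligomerization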
# CYP2C9 inhib: human CYP2C9 inhibition; CYP2C9 Supersomes, luciferin-H conversion, luminescence; inhibition, % at 5 µM; P11712; hit rate 20% among 96,000;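 active means blocking of liver enzyme CYP2C9 beyond about 50% at 5 µM, limit read from the data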
# Target sequence (P11712 whole entry, looked up): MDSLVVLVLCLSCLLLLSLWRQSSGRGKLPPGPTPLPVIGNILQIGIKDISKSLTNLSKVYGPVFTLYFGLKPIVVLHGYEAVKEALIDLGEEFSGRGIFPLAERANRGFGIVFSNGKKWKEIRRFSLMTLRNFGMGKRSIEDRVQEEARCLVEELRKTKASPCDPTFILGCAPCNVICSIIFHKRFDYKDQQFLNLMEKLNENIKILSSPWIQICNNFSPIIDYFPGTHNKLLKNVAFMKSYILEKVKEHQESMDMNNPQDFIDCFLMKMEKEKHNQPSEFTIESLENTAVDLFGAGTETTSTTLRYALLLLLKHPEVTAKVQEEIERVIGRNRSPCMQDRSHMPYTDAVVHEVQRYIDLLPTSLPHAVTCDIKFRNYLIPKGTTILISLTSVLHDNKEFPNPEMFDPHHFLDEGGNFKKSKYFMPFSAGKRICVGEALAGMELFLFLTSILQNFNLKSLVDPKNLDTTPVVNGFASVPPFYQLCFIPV
# CYP2C19 act: cytochrome P450 2C19 (human) activation; activation factor at 5 µM; recombinant CYP2C19, luciferin-H EGE luminescence; stronger effect = higher value; 0 = fully inhibited enzyme, 1 = untreated enzyme; AID 1025; P33261; 96,000 tested, under 10 active;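 active means activation factor of at least 2 at 5 µM in the primary screen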;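 further: 0 = wells with 2.5 mM tranylcypromine and 1 = vehicle-only wells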
# CYP2C9 act: activators of human CYP2C9; P11712; recombinant CYP2C9, luciferin-H conversion, luminescence; stronger effect = higher value; factor 1 = untreated enzyme, 0 = blocked; activation factor at 5 µM; hit rate 1.4% among 96,000; AID 1024;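 active means activation factor of 2 or more for CYP2C9 at a 5 µM dose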;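 further: 0 = sulfaphenazole-blocked wells and 1 = vehicle-only wells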
# CYP2C19 inh: blocks human cytochrome P450 2C19; hit rate 21% among 96,000; CYP2C19 Supersomes, luciferin-H EGE luminescence, 30 min; inhibition, % at 5 µM;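 active means CYP2C19 inhibition above a set limit at 5 µM in the primary screen, cut at about 50% in these data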;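 further: plate controls were negative control wells for no effect and 2.5 mM tranylcypromine positive control for full effect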
# Starred values were filed as active, the others as inactive; nt = no result given.
SMILES,PTK2B oligo ant,CYP2C9 inhib,CYP2C19 act,CYP2C9 act,CYP2C19 inh
COc1cc(OC)c(NC(=O)CCNC(=O)Cn2cnc3ccccc3c2=O)cc1Cl,0.5,30,1.1,0.7,-13
CCOc1ccc2c(C)nc(NC3=NC(C)(C)C=C(C)N3)nc2c1,0.3,nt,nt,nt,nt
COc1cccc(-c2nc(CS(=O)(=O)c3ccccc3)no2)c1,0.73,32,0.6,0.7,43
O=C(Nc1nnc(-c2ccccc2Cl)o1)c1ccc(S(=O)(=O)N2CCCCCC2)cc1,nt,54*,0.8,0.5,16
CC(=O)C1=C(C)NC(C)=C(C(C)=O)C1c1ccc(-c2ccccc2Cl)o1,3,97*,0.1,0,86*
Cc1ccc(S(=O)(=O)c2c(C)nn(C(C)(C)C)c2OC(=O)C2CCCC2)cc1,-0.72,61*,0.6,0.4,37
COC(=O)c1ccc(C(=S)N2CCOCC2)cc1,-0.44,8,0.9,0.9,13
Cc1cc(NCCN2CCOCC2)n2nc(C)c(-c3ccccc3)c2n1,-0.76,-22,1.1,1.2,-9
COc1cc(NS(=O)(=O)c2ccc(NC(=O)CSC3=NCCS3)cc2)nc(OC)n1,nt,32,0.9,0.7,6
Cc1nnc(NC(=O)CSc2ccccn2)s1,-0.5,-13,1.1,1.1,-5
CCOC(=O)c1ccc(N2C(=O)CC(Sc3nnc(C)s3)C2=O)cc1 (stereo not drawn),2.5,-6,1,1.1,-2
COc1ccc(N(C(C)C(=O)NC2CCCCCC2)S(C)(=O)=O)cc1 (stereo not drawn),1.1,28,0.7,0.7,31
CCc1ccc(C2C(C(=O)O)c3ccccc3C(=O)N2C)cc1 (stereo not drawn),-0.62,18,1,0.8,3
CCn1c(C(C)NC(=O)c2cccs2)nc2ccccc21 (stereo not drawn),nt,52*,0.7,0.5,33
OC(CNCc1ccco1)Cn1c2ccccc2c2ccccc21 (stereo not drawn),0.69,32,0.4,0.7,65*
CCOC(=O)c1c(N)sc(-c2ccccc2)c1C,-1.4,nt,nt,nt,nt
O=C(Cc1ccc(F)cc1)NCCc1ccc(F)cc1,0.14,52*,0.3,0.5,65*
O=C(COc1ccc(Cl)cc1Cl)NCCCn1ccnc1,0.33,97*,0,0,100*
Cc1[nH]c2ccccc2c1C1C(c2ccccc2)=NN=C(C(C)C)N1O (stereo not drawn),-3.6*,nt,nt,nt,nt
O=C(Nc1ccccc1F)c1ccco1,-0.57,nt,nt,nt,nt
O=C(CCc1ccc(CCC(=O)c2cccs2)s1)c1cccs1,0.65,93*,0.1,0.1,89*
COc1ccc(CNc2nc(-c3cccnc3)nn2C(=O)c2ccco2)cc1,-0.04,53*,0.6,0.5,41
C/C(=N/NC(=O)c1cc2ccccc2cc1O)C1C(=O)c2ccccc2C1=O,-1.3,98*,0.1,0,91*
O=S(=O)(NCCSCc1ccc(Cl)c(Cl)c1)c1ccc2c(c1)OCCO2,0.8,nt,nt,nt,nt
CCOC(=O)c1nnn(-c2nonc2N)c1CN(CC)CC,-0.45,2,0.6,1,36
SMILES,PTK2B oligo ant,CYP2C9 inhib,CYP2C19 act,CYP2C9 act,CYP2C19 inh
CCOCCCNC(=O)C(NC(=O)CNC(=O)c1ccccc1)c1ccccc1 (stereo not drawn),1.1,-25,1,1.3,-2
Cc1cnc(NC(=O)COc2ccccc2)s1,-0.42,34,0.3,0.7,66*
COc1cc(C(=O)NCCN2CCCC2)cc(OC)c1OC,-0.62,nt,nt,nt,nt
O=C(Nc1ccc(Cl)c(Cl)c1)N1CCSCC1,1.8,nt,nt,nt,nt
Clc1ccc(Cn2ncc3c(NCc4ccco4)ncnc32)c(Cl)c1,nt,-180,0.8,2.8*,22
COc1cccc(-n2c(C)c(C(C)=O)c(C(C)=O)c2C)c1,-0.01,78*,0.2,0.2,77*
C/C(=N\NC(=O)CC1N=C(Cc2ccccc2)NNC1=O)c1ccc(Cl)cc1Cl (stereo not drawn),0.65,24,0.8,0.8,19
N#CC(C(=O)C12CC3CC(CC(C3)C1)C2)c1nc2ccccc2[nH]1 (stereo not drawn),-2.7,62*,0.7,0.4,33
COCCOC(=O)c1c(C)oc2ccc(OCc3cc(C(=O)OC)oc3C)cc12,-0.37,56*,0.6,0.4,43
CCOC(=O)NC(NCc1ccccc1Cl)(C(F)(F)F)C(F)(F)F,-0.02,21,0.4,0.8,58*
c1ccc(CCc2nn3c(-c4ccncc4)nnc3s2)cc1,-1.6,54*,0.1,0.5,95*
CS(=O)(=O)N(CC(=O)N1CCN(c2ccccc2)CC1)c1ccc(Cl)c(C(F)(F)F)c1,1.1,-83,0,1.8,96*
CCC1Oc2ccccc2N(CC(=O)Nc2ccccc2OC)C1=O (stereo not drawn),0.46,63*,0.2,0.4,78*
Cc1nc2ccccc2c2nc(NC(=O)Cc3ccccc3)nn12,0.28,8,0.8,0.9,21
Cc1cc2ccccc2nc1SCC(=O)N1CCCC1,0.13,-22,0.7,1.2,33
CSc1nsc(SC)c1C(=O)N1CCN(S(=O)(=O)c2ccc(C)cc2)C1C(C)C (stereo not drawn),-1.3,nt,nt,nt,nt
Cc1ccccc1N1C(=O)c2ccccc2NC1c1ccncc1 (stereo not drawn),-1,nt,nt,nt,nt
COc1ccc(-n2c(SCC(=O)NNC(=O)c3ccccc3C)nnc2-c2ccncc2)cc1,0.52,29,0.8,0.7,17
Cc1cnc(NC(=O)CCCc2nc3ccccc3s2)s1,-1,31,0.6,0.7,42
Cc1cc(C)n(-c2c(F)c(F)c(CN3CCCCC3)c(F)c2F)n1,0.17,9,0.8,0.9,24
CCC(=O)Nc1ccc2c(c1)nc(CN1CCN(C(C)=O)CC1)n2C,0.15,-9,1,1.1,3
Cc1nn(C)c(C(=O)Nc2ccn(Cc3c(F)c(F)cc(F)c3F)n2)c1[N+](=O)[O-],0.2,49,0.5,0.5,46
O=C(Nc1ccc(N2CCOCC2)cc1)C1CC1,1.2,-6,1,1.1,3
COc1ccc(C(=O)/C=C\N2CCOCC2)cc1,0.32,10,0.9,0.9,14
O=C(Cn1c(C(F)(F)F)nc2ccccc21)c1ccccc1,0.05,39,0.5,0.6,53*
CN=CC1=C(O)CC(C)(C)CC1=O,1.6,19,1,0.8,2
